Compound activity: PubChem, Broad Institute
Only a selection was taken, and hits are over-represented in it overall.
PD-1 reversal: activators reversing PD-1 mediated T-cell inhibition | activation, % (no concentration beside the values) | primary human CD4 T cells, PD-L1 beads, CellTiter-Glo 96 h | 29,000 tested, under 10 active; call rule not given here;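 also: 0% = median vehicle wells and 100% = positive control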
U2OS ROS induce: raises reactive oxygen species in U2OS cancer cells; ROS induction (% of piperlongumine), % at 10 µM; U2OS ROS induction, H2DCF-DA fluorescence; 46,000 tested, 2% active; in the data active = ROS induction above about 79%, passing the limit was not always enough;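 also: 0% = DMSO vehicle median and 100% = reference compound median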
NOMO-1 viab: STK33 inhibitor candidate reducing NOMO-1 cell viability | NOMO-1 AML viability, CellTiter-Glo luminescence, 72 h | inhibition, % (no concentration beside the values) | 37,000 tested, 7.5% active; in the data active = inhibition above about 80%
An asterisk follows results filed as active; ? = inconclusive; nt = no result shown.

SMILES	PD-1 reversal	U2OS ROS induce	NOMO-1 viab
CCN(CC)c1nc2ccccc2c(=O)n1-c1ccccc1	nt	6	nt
C[C@@H](CO)NC(=O)C1C=C2c3cccc4[nH]cc(c34)C[C@H]2N(C)C1 (stereo not given in full)	nt	-9	10
CC(=O)O[C@H]1CC[C@]2(C=O)[C@H]3CC[C@]4(C)[C@@H](C5=CC(=O)OC5)CC[C@]4(O)[C@@H]3CC[C@]2(O)C1	-23	?	124*
COc1cc([C@@H]2c3cc4c(cc3[C@@H](O)C3COC(=O)C32)OCO4)cc(OC)c1O (stereo not given in full)	nt	42	102*
COc1cc2c(cc1OC)-c1c(OC)c(OC)c(N)c3c1[C@H](C2)N(C)CC3	nt	12	nt
O=c1c2ccccc2[se]n1-c1ccccc1	-58	-3	141*
CCC1C2CC[N+]3([O-])CCC4(C(=C2C(=O)OC)Nc2c(OC)cccc24)C13 (stereo not given)	2	-10	18
O=C(c1noc2c1COc1ccccc1-2)N1CCC2(CC1)OCCO2	nt	-6	nt
CC(=O)c1cccc(NC(=O)CSC2c3ccccc3-c3ccccc32)c1	-1	-15	38
COC(=O)CC1(CC(=O)OC)C(=O)N(C)C(=O)N(C)C1=O	1	-2	-9
CC12CC[C@H]3C(CCC4(O)CC(O)CCC34O)C1(O)CCC2C1=CC(=O)OC1 (stereo not given in full)	-2	-5	6
CC(N)Cc1c[nH]c2ccc(OCc3cccs3)cc12 (stereo not given)	3	99*	33
C/C=C(\C)C(=O)OC1C(C)=C2C(C1OC(=O)CCCCCCC)C(C)(OC(C)=O)CC(OC(=O)CCC)C1(O)C2OC(=O)C1(C)O (stereo not given)	-14	5	120*
